Test results: PubChem BioAssay AID2129 (The Scripps Research Institute Molecular Screening Center, 2009)
Screen size: about 320,000 compounds; about 2,200 (0.69%) were called active. Only a selection was taken, and actives are over-represented in it overall. Unmarked numbers belong to inactive results.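 How the source made its calls: active means inhibition above the mean of all tested compounds plus 3 SD, cutoff set per campaign (cut at about 30% in these data); inactive means the rest.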

biological target: Bcl-2-like protein 1 (Homo sapiens) (UniProt Q07817); test: inhibitors of human Bcl-xL, primary screen, biochemical, fluorescence polarization, HTS (AID 2129); conditions: GST-Bcl-xL / FITC-Bim BH3 peptide fluorescence polarization; at 10.9 µM; active compounds read high;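 further: 0% = DMSO wells and 100% = unlabeled Bim-BH3 peptide competitor; inhibitors lower millipolarization by displacing the labeled peptide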
Sequence (Q07817 whole entry, looked up): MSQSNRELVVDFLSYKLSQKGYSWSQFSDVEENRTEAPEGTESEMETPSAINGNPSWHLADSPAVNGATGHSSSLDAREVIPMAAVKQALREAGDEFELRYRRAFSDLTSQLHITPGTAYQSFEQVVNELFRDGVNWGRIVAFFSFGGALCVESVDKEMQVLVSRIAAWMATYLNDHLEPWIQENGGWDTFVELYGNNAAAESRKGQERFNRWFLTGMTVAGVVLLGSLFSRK

Structure (SMILES)	inhibition
O=C(COc1ccc(/C=N/NS(=O)(=O)c2ccccc2)cc1)NCCc1ccccc1	5.85%
Cc1c(C(=O)NC(C)C2CC3CCC2C3)cccc1[N+](=O)[O-] (stereo not given)	0.81%
CCCc1cc(=O)[nH]c(SCC(=O)c2c(N)n(CC(C)C)c(=O)n(C)c2=O)n1	-0.53%
O=C(Nc1ccccc1N1CCCC1)c1ccc(F)c(S(=O)(=O)N2CCOCC2)c1	1.14%
c1ccc(CSc2nnc(-c3ccco3)c(-c3ccco3)n2)cc1	33.4% (active)
C=CCN(C(=O)Nc1ccc2oc(C)nc2c1)c1ccccc1	13.5%
Cc1coc(C)c1C(=O)CC1(O)C(=O)N(C)c2ccc(Cl)cc21 (stereo not given)	3.68%
CN(C(=O)COC(=O)c1cc(-c2ccco2)nc2ccccc12)C1CCS(=O)(=O)C1 (stereo not given)	38.9% (active)
CCCCCN(C(=O)NC(=O)Nc1ccccc1C)S(C)(=O)=O	2.62%
Cc1cc(S(=O)(=O)c2cc3ccc(O)c(C)c3oc2=O)ccc1F	40.6% (active)
Cc1ccc(/C=N/NC(=O)COc2ccccc2-c2ccccc2)cc1	68.1% (active)
Cn1c2c(c(=O)n(C)c1=O)C1c3ccccc3OCC1C(C)(C)O2 (stereo not given)	3.9%
O=C(N1CCCCC1)N1CCN(C(=O)N2CCCCC2)CC1	6.91%
COc1cc(C(=O)NCc2ccc3c(c2)cc(C)n3C)cc(OC)c1OC	33.2% (active)
COc1ccc2cc(C(=O)C3CCCN(C(=O)c4sc(C)nc4C)C3)ccc2c1 (stereo not given)	3%
O=C1COc2ccc(C(=O)CSc3ccc(Br)cc3)cc2N1	1.67%
Cc1ccc2nc(N3C(=O)C(O)=C(C(=O)c4ccco4)C3c3cccc(O)c3)sc2c1 (stereo not given)	2.1%
C/C(Cl)=C\Cn1c(Nc2cccc(C)c2)nc2c1c(=O)n(C)c(=O)n2C	3.4%
COC(=O)c1ccc(C)c(NC(=O)C2CC(=O)N(C3CCCC(C)C3C)C2)c1 (stereo not given)	4.61%
Cc1noc(C)c1C(=O)NCC1COc2ccccc2O1 (stereo not given)	-7.18%
CCCCC1S/C(=N/N=C/c2cccs2)NC1=O (stereo not given)	8.02%
COc1cccc(COc2ccc(N(C)S(=O)(=O)c3ccccc3)cc2)c1	-4.97%
COC(=O)CCCC1=CC2=CC(=O)C(C)(OC(=O)c3cccs3)C(=O)C2=CN1c1cccc(C#N)c1 (stereo not given)	35.7% (active)
CCCCCCCCCOC1OC(CO)C(O)C(O)C1NC(C)=O (stereo not given)	0.06%

Structure (SMILES)	inhibition
COc1ccc(NC(=S)N2N=CCC2c2ccccc2)cc1 (stereo not given)	1.8%
CCCOCC(O)CC(CC)C(=O)NNC(=S)Nc1ccccc1 (stereo not given)	2.96%
CCN1C(=O)CS/C1=N\c1nccs1	1.94%
COC(=O)C[n+]1cccc2ccccc21	173% (active)
CCC(C)NC(=O)/C=C/c1ccc(S(=O)(=O)NCc2ccco2)cc1 (stereo not given)	3.42%
O=C(Cn1cc(C(F)(F)F)ccc1=O)N/N=C/c1ccc(Cl)cc1Cl	4.51%
COc1ccccc1N1CC(C(=O)NCCN2C(=O)S/C(=C\c3cccnc3)C2=O)CC1=O (stereo not given)	9.93%
CCNC(=O)Nc1ccc(S(=O)(=O)Nc2cnc(C)nc2C)cc1	0.51%
Cc1ccc(CNS(=O)(=O)c2ccc3c(c2)N(C)CCO3)cc1	8.25%
NS(=O)(=O)c1ccc(N=Nc2c(O)[nH]c3ccc(Br)cc23)cc1	37.1% (active)
COc1ccc(C(=O)C2CCCN(C(=O)c3ccc(OC)o3)C2)c(C)c1 (stereo not given)	7.44%
CCOC(=O)/C(=C\c1ccc([N+](=O)[O-])cc1)C(=O)c1cc(C(C)=O)c(Nc2ccccc2)s1	1.23%
COc1ccc(CNC(=O)C(C)NCc2ccccc2Cl)cc1 (stereo not given)	2.09%
Cc1ccc(C2(c3ccc(C)cc3)NC(=O)N(Cc3c(C)noc3C)C2=O)cc1	6.73%
COc1c(O)ccc2c1CN1CCc3cc4c(cc3C1C2)OCO4 (stereo not given)	33.7% (active)
Cc1c(CCO)c(=O)n(-c2ccccc2)n1S(=O)(=O)c1ccc(F)cc1	9.16%
CC(=O)C1(C)N(O)C(C)(C)C(c2cccs2)=[N+]1[O-] (stereo not given)	6.8%
CC(=O)Nc1ccc(NS(=O)(=O)c2cc(C)sc2C)cc1	1.44%
CC(=O)n1c(C=Nc2ccccc2)c(O)c2ccccc21	-15.2%
CCCC1OC23CCCCC2C(C#N)(C#N)C1(C#N)C(=N)O3 (stereo not given)	82.8% (active)
CC1CC(c2ccccc2)n2nc(NC(=O)c3cccs3)nc2N1 (stereo not given)	3.43%
CCOC(=O)c1c(-c2ccccc2)oc2cc(Br)c(O)c(C=O)c12	11.5%
Cn1sc(=O)c2cc(S(=O)(=O)NC3CC3)ccc21	2.2%
CCOC(=O)[C@@H]1[C@H]2COc3cc(OC)ccc3[C@@H]2N2C(=O)N(c3cccc(C)c3)C(=O)[C@@]12C	3.42%

Structure (SMILES)	inhibition
CCN(CC)CCNC(=O)c1ccc(NC(=O)c2c(F)cccc2Cl)cc1	-0.4%
CCOC(=O)N1CCN(Cc2nnc(-c3ccccc3Cl)o2)CC1	-2.11%
CCN(CC)c1ccc2oc(=O)c(C)nc2c1	31.2% (active)
COc1ccc2cc1Oc1ccc(cc1)C[C@H]1c3cc(c(OC)cc3CCN1C)Oc1c(O)c(OC)cc3c1[C@H](C2)N(C)CC3	6.82%
Cc1ccc(-n2c(C)cc(/C=C(\C#N)C(=O)NCC3CCCO3)c2C)cc1 (stereo not given)	-0.52%
CC1CC(C)CN(S(=O)(=O)c2cccc3nonc23)C1 (stereo not given)	3.55%
COCCNc1nnc(SCC(=O)NNC(=O)c2ccco2)s1	4.35%
COc1cccc(Nc2ncccc2C(=O)O)c1	6.39%
CC[C@]1(O)CC2CN(CCc3c([nH]c4ccccc34)[C@@](C(=O)OC)(c3cc4c(cc3OC)N(C=O)[C@H]3[C@@](O)(C(=O)OC)[C@H](OC(C)=O)[C@]5(CC)C=CCN6CC[C@]43[C@@H]65)C2)C1 (stereo not given in full)	15%
COc1ccccc1C1CCN(c2ccc([N+](=O)[O-])cn2)CC1	6.64%
COC(=O)c1sc(=S)n(-c2ccc(Cl)cc2)c1C	8.78%
O=C(C1CCC1)N1CCc2cc(S(=O)(=O)NCc3cccnc3)ccc21	1.18%
O=S(=O)(c1ccc(SCc2ccccc2)nc1)N1CCCCCC1	5.07%
Cc1nn(C(C)(C)C)c(OC(=O)CC(C)C)c1S(=O)(=O)c1ccccc1	2.54%
CCOC(=O)N1CCN(CC(=O)n2c(C)c(C)c3ccccc32)CC1	9.52%
CCOC(=O)c1c(C)oc(C)c(C(=O)OCC)c1=O	2.36%
Cc1c(NC(=S)NC(=O)CCc2ccccc2)c(=O)n(-c2ccccc2)n1C	1.79%
O=C(CSC(=S)N1CCCCC1)c1c(F)cccc1F	3.52%
CC(=O)NNC(=O)c1csc(Cc2c(Cl)sc3ccc(Cl)cc23)n1	1.7%
Cc1nn2c(c1-c1ccccc1)N=C(c1ccco1)CC2c1ccccc1 (stereo not given)	3.95%
Cc1coc2c(O)cc3c(c12)OC1(N2CCCCC2)C(=O)NCCCC31 (stereo not given)	39% (active)
CC(C)N(C(=O)COC(=O)c1ccccc1C(=O)N1CCN(c2ccc(F)cc2)CC1)C(C)C	10.7%
CCc1nnc(SCc2cccc(F)c2)nc1CC	1.39%
Cc1ccnc(NC(=O)c2ccoc2C)c1	32.4% (active)

Structure (SMILES)	inhibition
COc1cc(/C=C2\CCCc3c2nc2ccccc2c3C(=O)O)cc(Cl)c1O	9.54%
CCOc1ccc(C(=O)NC2CCN(C(=O)Nc3ccccc3OC)CC2)cc1	1.4%
CC1CCN(C(=O)COC(=O)c2cc(=O)[nH]c3ccccc23)CC1	2.08%
COc1ccc(CCNC(=O)CCCCCNC(=O)N2CCn3c2nc2ccccc23)cc1OC	1.04%
O=C(COC(=O)/C=C/c1nc2ccccc2s1)Nc1ccccc1Oc1ccccc1	-1.24%
O=C(CCn1c(SCC(=O)c2ccccc2)nc2ccccc2c1=O)NCc1ccc(F)cc1	49.4% (active)
Cn1c(C(=O)N2CCCC(C(=O)NCc3ccccc3)C2)cc2sccc21 (stereo not given)	3.21%
CC1CCN(C(=S)NC(=O)c2ccccc2Br)CC1	1.04%
CCC(CC)c1nnc(NC(=O)/C=C/c2ccco2)s1	4.39%
CC(=O)C[C@@H](O)CC(=O)[C@H]1OC(=O)CCCCCCc2ccccc21	0.52%
CC(=O)CC[C@@H](C)O[C@@H]1OC(C)[C@H](O)CC1O (stereo not given in full)	1.11%
COc1ccccc1NC(=S)N1CCC(NC(=O)C23CC4CC(CC(C4)C2)C3)CC1	2.22%
COc1ccccc1Cn1c(CO)nc2ccccc21	0.35%
Cc1ccc(-c2noc(C3CCCN(C(=O)c4cccc(Cl)c4)C3)n2)o1 (stereo not given)	-3.97%
COc1ccc2[nH]c(C)c(CCN(Cc3cccs3)C(=S)Nc3ccccc3OC)c2c1	59.5% (active)
Cc1ccc(S(=O)(=O)C(C#N)c2nc3ccccc3nc2N2CCCC2)cc1C (stereo not given)	87.6% (active)
C=C1c2c(Cl)ccc(O)c2C(O)=C2C(=O)[C@]3(O)C(O)=C(C(N)=O)C(=O)[C@@H](N(C)C)[C@@H]3[C@@H](O)C12 (stereo not given in full)	31.6% (active)
Cc1[nH]c2ccccc2c1CCN(Cc1cccs1)C(=S)NC(C)(C)C	3.98%
CCOc1ccc(N2CC(C(=O)NCCN3C(=O)S/C(=C\c4cccnc4)C3=O)CC2=O)cc1 (stereo not given)	-5.5%
Cc1ccc(NC(=O)CSc2nc(=O)n(CCN(C)C)c3c2CCCC3)c(C)c1	0.09%
CC(OC(=O)c1ccc2noc(-c3ccccc3)c2c1)C(N)=O (stereo not given)	2.5%
Cc1cccn2c(=O)c3cc(C(=O)NCCN4CCOCC4)c(=N)n(Cc4cccnc4)c3nc12	48.6% (active)
CCOCN(C(=O)Cn1c(C(C)O)nc2ccccc21)c1c(C)cccc1CC (stereo not given)	6.75%
